# Source: PubChem (The Scripps Research Institute Molecular Screening Center)
# Only a selection was taken, and hits are over-represented in it overall.
# TbREL1 inh = TbREL1 inhibition, primary screen; P86926; TbREL1 RNA ligation, FRET fluorescence; inhibition, % at 9.66 µM; 0.49% of 89,000 active; AID 1117264;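 active = inhibition above the mean inhibition across all screened compounds plus 3 SD, cut at about 11% in these data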;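 note: 0% = plate median of test wells and 100% = NSC42067 control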
# Target sequence (P86926 whole entry, looked up): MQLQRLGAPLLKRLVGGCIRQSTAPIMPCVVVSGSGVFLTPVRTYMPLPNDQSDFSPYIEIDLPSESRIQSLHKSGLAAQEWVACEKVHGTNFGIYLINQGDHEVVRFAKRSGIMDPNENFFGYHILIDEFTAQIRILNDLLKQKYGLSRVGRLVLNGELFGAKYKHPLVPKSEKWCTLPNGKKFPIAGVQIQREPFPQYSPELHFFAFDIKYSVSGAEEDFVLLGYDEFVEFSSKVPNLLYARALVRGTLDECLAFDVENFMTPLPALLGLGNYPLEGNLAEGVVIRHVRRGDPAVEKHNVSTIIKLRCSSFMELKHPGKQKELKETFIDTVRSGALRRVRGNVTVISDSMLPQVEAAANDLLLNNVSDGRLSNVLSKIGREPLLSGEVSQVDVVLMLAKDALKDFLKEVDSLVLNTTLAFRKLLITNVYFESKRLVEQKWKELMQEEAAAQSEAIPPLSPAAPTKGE
# TbREL1 conf = TbREL1 inhibition, confirmation. shares compounds with TbREL1 inh. TbREL1 RNA ligation, FRET fluorescence. inhibition, % at 9.66 µM. 37% of 390 active. AID 1117282;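 active = mean inhibition across replicates above a set limit taken from the earlier primary screen, cut at about 11% in these data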;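 note: 0% = REL1 with substrate and DMSO and 100% = REL1 plus control inhibitor NSC42067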
# The depositor's hits bear a star; ! = not active in a repeat.
SMILES,TbREL1 inh,others
CC1CC(Nc2ccccc2)c2ccccc2N1C(=O)c1ccccc1F (stereo not drawn),0,
CCn1c(COc2ccc(=O)n(-c3ccccc3)n2)nnc1SCc1ccc(OC)cc1,-2,
O=C(NCc1ccccc1CN1CCCC1)C1CCN(C(=O)c2ccc(Cl)cc2)CC1,2,
CCCCCOc1ccc(C(=O)Nc2ccc(S(=O)(=O)Nc3cc(C)on3)cc2)cc1,-2,
Nc1ccc(Br)c[n+]1Cc1cccc2cccnc12,12*,TbREL1 conf=8
Nn1c(SCC(=O)Nc2c(Cl)cccc2Cl)nncc1=O,-1,
O=C(c1ccc(S(=O)(=O)N2CCOCC2)cc1)N1CCN(S(=O)(=O)c2ccc(Cl)s2)CC1,-2,
COc1cc(NC(=O)c2nccnc2C(=O)O)cc(OC)c1,0,
CCOc1ccccc1-c1nc(C(N)=O)c2[nH]c(=O)n(-c3ccc(F)cc3)c2n1,0,
CSc1ncccc1C(=O)OCC(=O)c1ccc[nH]1,1,
Cc1ccccc1NC(=S)N(CCN(C)C)C(C)c1ccccn1 (stereo not drawn),14*,TbREL1 conf=3
COC(=O)C1=C(C)N(Cc2ccc(C(F)(F)F)cc2)C(=NCc2ccc(C(F)(F)F)cc2)NC1c1ccccc1C(F)(F)F (stereo not drawn),17*,TbREL1 conf=24*
Nc1nnc(SCCN2C(=O)c3ccccc3C2=O)s1,11*,TbREL1 conf=3
CC(C)(C)c1ccc(C(=O)Oc2ccccc2CCC(=O)O)cc1,-2,
Brc1ccc(COc2cccc3cccnc23)cc1,4,
O[C@@H](Cc1ccccc1)[C@@H](/C=C/c1ccccc1)NCCc1ccccc1,11*,TbREL1 conf=10
O=C(NCc1cccnc1)NC1CC(=O)N(c2ccc3c(c2)OCCO3)C1 (stereo not drawn),3,
CC(=O)N1CCN(c2nc(-c3ccco3)c3c(c2C#N)CC(C)(C)SC3)CC1,-2,
CC(=O)N1CCN(c2ccc(C(N)=O)cc2[N+](=O)[O-])CC1,6,
Cc1nc2ccc(NS(=O)(=O)c3ccc(F)cc3F)cc2s1,2,
N=C1S/C(=C\c2ccc(-c3ccccc3C(=O)O)o2)C(=O)N1c1ccc2c(c1)OCO2,2,
Cc1ccc(NC(=S)NNC(=O)c2nn(C)c(C)c2Cl)cc1,-8,
COc1ccccc1NC(=O)C(=O)N(c1cccnc1)C(C(=O)NC(C)(C)C)c1ccccc1 (stereo not drawn),-1,
O=C(Cc1ccccc1)NCCN1CCCC1,0,
O=C(c1sc2cc([N+](=O)[O-])ccc2c1Cl)N1CCCCC1,0,
SMILES,TbREL1 inh,others
O=C(Nc1nc(-c2ccco2)c(-c2ccco2)s1)c1cnccn1,20*,TbREL1 conf=3
CC1CC(C)CN(C(=O)c2cccc(S(=O)(=O)N3c4ccccc4CC3C)c2)C1 (stereo not drawn),-2,
Cc1ccc(C(=O)C2CCN(CC(=O)N3CCCC3)CC2)cc1,-1,
COc1ncnc2c1ncn2CCCNCc1ccc(C)o1,-3,
COc1nc(OC)nc(N2CCC(C(=O)NCc3ccccc3OC)CC2)n1,1,
O=C(Nc1ccc(F)cc1)OCCN1CCN(Cc2ccccc2)CCC1=O,-3,
Nc1c(C(=O)N/N=C/c2cccnc2)oc2nc(-c3ccco3)cc(-c3ccco3)c12,16*,TbREL1 conf=4
COC(=O)c1ccc[n+](CC(=O)c2ccc(Br)cc2)c1,11*,TbREL1 conf=0
O=C(Nc1nccs1)c1cnccn1,7,
COc1ccc(/C=N/NC(=O)c2cccnc2)cc1,1,
CC(=O)Nc1ccccc1NC(=O)COc1cccc2ccccc12,0,
NC(=O)c1cccc(Nc2nc(C(N)COCc3ccccc3)cs2)n1 (stereo not drawn),4,
C/C(=N\NC(=O)Cc1ccccc1)c1cccnc1,6,
NS(=O)(=O)c1ccc(NC(=O)/C=C/c2ccco2)cc1,2,
CCC(=O)N(CC(=O)Nc1sc(C)c(C)c1C(N)=O)Cc1ccc(F)cc1,-3,
CCN(CC)C(=O)C1=C(C)N(Cc2ccccc2)C(=O)C(CC(=O)NCCCN(C)C)C1 (stereo not drawn),3,
Cc1c(C(=O)NCc2ccccc2C(F)(F)F)sc(=O)n1Cc1cccc(C(F)(F)F)c1,2,
Cn1c(N)c(C(=O)CSc2nnc(C3CC3)n2Cc2ccccc2)c(=O)[nH]c1=O,-3,
Cc1c(C(N)=O)sc2nc(-c3ccccc3)cn12,0,
CN1CCc2nc(SCC(=O)Nc3ccc(OC(F)(F)F)cc3)c(C#N)c(-c3cccs3)c2C1,13*,TbREL1 conf=4
CC(=O)Nc1ccc(NC(=O)c2cccc3ccccc23)cc1,3,
Cc1ccccc1S(=O)(=O)/N=C(/Nc1nc2ccccc2s1)c1ccccc1,1,
CN(C)CCNc1ncnc2ccccc12,1,
CC(=O)Nc1cc2c3ccccc3ccc2c2ccccc12,32*,TbREL1 conf=5
Cc1ccccc1NC(=O)c1ccccn1,1,
SMILES,TbREL1 inh,others
COc1ccc(NC(=O)CCS(=O)(=O)c2ccc3c(c2)oc(=O)n3C)cc1OC,6,
CCC(C(=O)NCCCN1CC(C)CC(C)C1)n1ncn2c(cc3occc32)c1=O (stereo not drawn),3,
COC(=O)C1=C(C)N(Cc2cccc(C(F)(F)F)c2)C(=NCc2ccc(C(F)(F)F)cc2)NC1c1ccccc1C(F)(F)F (stereo not drawn),18*,TbREL1 conf=22*
C=CS(=O)(=O)N(Cc1ccc(C)cc1)[C@@H](CO)C(=O)OC,3,
CCOC(=O)C1(CCOc2ccccc2)CCN(Cc2cccc(F)c2)CC1,-1,
CCCOc1ccc(F)cc1-c1cc(C(=O)NC(C)C)[nH]n1,3,
O=C(NCc1ccccc1CN1CCCC1)c1cc2cc(Cl)ccc2o1,12*,TbREL1 conf=4
C#CCOCCOCCOCCNc1nc(N2CCN(C(=O)CCCCCCCCCCNC(=O)[C@H](CCCCN)n3cc(CCO)nn3)CC2)nc(N2CCN(C(=O)CCCCCCCCCCNC(=O)[C@H](CCCCN)n3cc(CCCC(=O)O)nn3)CC2)n1,12*,
S=c1[nH]nc(CNc2ccc(Cl)cc2)n1Cc1ccccc1,-6,
C#CCOCCOCCOCCNc1nc(N2CCN(C(=O)[C@H](CCCCN)n3cc([C@@H](N)C(C)CC)nn3)CC2)nc(N2CCN(C(=O)[C@H](CCCCN)n3cc([C@@H](N)C(C)CC)nn3)CC2)n1 (stereo partly drawn),16*,TbREL1 conf=17*
COc1ccccc1NS(=O)(=O)c1cccc(C(=O)NCc2ccccn2)c1,2,
COc1ccccc1/C=C/C(=O)NCC(=O)N/N=C(/C)c1ccco1,4,
CC1(C)CC(NC(=O)Nc2ccc([N+](=O)[O-])cc2)CC(C)(C)N1,0,
CSc1ccccc1NC(=O)CN(C)Cc1ccc(Br)cc1,0,
O=C(OCCOc1ccc(Br)cc1)c1cnccn1,-2,
COc1ccc(-c2nnc(SCC(=O)NN=C(C)c3cccc4ccccc34)n2-c2ccc(C)cc2)cc1,1,
Cc1nn(-c2ccccc2)c(C)c1NC(=O)COC(=O)c1cc([N+](=O)[O-])ccc1NCCO,-1,
C[C@@H]1CN([C@@H](C)CO)S(=O)(=O)c2ccc(C#Cc3cccc(F)c3)cc2O[C@@H]1CN(C)CC1CC1,-5,
O=C(NCC(c1ccccc1)c1ccccc1)[C@H](Cc1ccccc1)NC1(C(=O)NC2CCCCC2)CCCCCC1,12*,TbREL1 conf=0
Cc1ccc(N2C(=O)c3ccc(N)cc3C2=O)cc1C,5,
